Activation factor data for 25 molecules are collected here from PubChem BioAssay AID2524 (Sanford-Burnham Center for Chemical Genomics, 2010).

Molecules are shown by their SMILES. In all, about 330,000 compounds went through this assay and about 540 (0.16%) were called active.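 The calls were made as follows: active = activation factor of the enzyme at least 2-fold when tested at 20 µM; inactive = the rest.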 Shown is part of a subset that was picked to be rich in actives.

Sequence of Intestinal-type alkaline phosphatase (Homo sapiens) (P09923 whole entry, looked up): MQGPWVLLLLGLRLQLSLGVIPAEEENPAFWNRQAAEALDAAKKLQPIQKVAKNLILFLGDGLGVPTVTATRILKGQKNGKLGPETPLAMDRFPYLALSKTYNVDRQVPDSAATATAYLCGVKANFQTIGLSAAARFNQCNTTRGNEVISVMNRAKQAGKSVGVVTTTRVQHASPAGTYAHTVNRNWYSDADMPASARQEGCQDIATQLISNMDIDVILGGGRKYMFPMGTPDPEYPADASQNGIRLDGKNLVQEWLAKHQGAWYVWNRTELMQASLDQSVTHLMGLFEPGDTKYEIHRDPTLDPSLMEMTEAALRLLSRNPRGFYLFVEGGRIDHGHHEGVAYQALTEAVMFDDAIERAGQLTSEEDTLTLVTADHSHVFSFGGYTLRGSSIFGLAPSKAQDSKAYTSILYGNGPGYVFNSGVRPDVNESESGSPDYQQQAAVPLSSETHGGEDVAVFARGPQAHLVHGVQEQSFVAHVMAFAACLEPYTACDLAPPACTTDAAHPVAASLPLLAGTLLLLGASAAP

This assay concerns the target Intestinal-type alkaline phosphatase (Homo sapiens) (UniProt P09923). Put plainly: enzymatic activation of intestinal alkaline phosphatase – biochemical, luminescence, uHTS, primary screen (AID 2524). As to conditions: purified human IAP, CDP-Star luminescence, 30 min; at 10 µM; active compounds read high; 1 = vehicle-only enzyme, 0 = enzyme-free background.
Take `Cc1ccc2cc(CCNC(=O)c3c(-c4ccccc4Cl)noc3C)c(=O)[nH]c2c1`: the activation factor is 0.983 (inactive).

On to `Cn1c(N)c(C(=O)COC(=O)c2ccccc2NCc2ccco2)c(=O)n(C)c1=O`, for which the activation factor is 1.07 (inactive).

In the case of `CC(C)=CCN1CCN(Cc2cc3ccccc3[nH]2)CC1CCO` (stereo not given), the activation factor is 1.13 (inactive).

As to `COc1ccc(C(=O)NNS(=O)(=O)c2ccc(C)cc2)cc1`, the activation factor is 0.935 (inactive).

In the case of `COc1cc(NC(=O)NCC2CCN(Cc3ccc(C)cc3)CC2)cc(OC)c1OC`, the activation factor is 2.12 (active).

As for `CC(C)CN(CC(C)C)CC(O)CN(c1ccccc1)S(=O)(=O)c1ccccc1[N+](=O)[O-]` (stereo not given), the activation factor is 0.882 (inactive).

With `CCCCCCCCc1c(O)nc(-n2[nH]c(C)c(CCO)c2=O)[nH]c1=O`, the activation factor is 2.2 (active).

For the molecule `CCCCCC1CC(COc2ccccc2)OC1=O` (stereo not given), the activation factor was 0.9 (inactive).

For the molecule `CCCCCc1c(C)nc(N2CCN(Cc3ccc4c(c3)OCO4)CC2)[nH]c1=O`, the activation factor was 0.962 (inactive).

Regarding `CN1CCN(Cc2c(C(=O)N3CCc4ccccc4C3)nc3ccc(Cl)cn23)CC1`, the activation factor was 1.33 (inactive).

In the case of `COc1cc(/C=N/NC(=O)c2cc(-c3ccccc3C)nc3ccccc23)cc(OC)c1O`, the activation factor was 0.992 (inactive).

As for `Cc1cccc(NS(=O)(=O)c2ccc(C)c(C(N)=O)c2)c1`, the activation factor was 1.05 (inactive).

Take `COc1cccc(NC(=O)CN(C)C(=O)c2ccccc2CCc2ccccc2)c1`: the activation factor is 1.1 (inactive).

As for `CCOC(=O)C1CCN(C(=O)Nc2cccc(OC)c2)CC1`, the activation factor was 1.01 (inactive).

Consider `Cc1ccc(O)c(-c2cc(C(=O)Nc3c(C)n(C)n(-c4ccccc4)c3=O)[nH]n2)c1`, for which the activation factor is 1.84 (inactive).

In the case of `CCc1ccc(S(=O)(=O)Nc2ccc(C)c(NS(C)(=O)=O)c2)cc1`, the activation factor is 0.919 (inactive).

Take `CC(=O)Nc1cccc(OCC(=O)/C=C2\N(C)c3ccccc3C2(C)C)c1`: the activation factor was 0.862 (inactive).

On to `CCOc1ccc2[nH]c(C(=O)N/N=C/c3cccc(OC)c3OC)cc2c1`, for which the activation factor was 0.924 (inactive).

For `COC(=O)Nc1sc2nc(C)cc(C)c2c1-n1cccc1`, the activation factor was 0.984 (inactive).

On to `O=C(NCc1ccccn1)Nc1ccc(Cl)cc1`, for which the activation factor was 1.08 (inactive).

For the molecule `Cc1cc2c(cc1C)[n+](C)cn2CC(O)COCC1CC=CCC1` (stereo not given), the activation factor was 0.897 (inactive).

On to `[2H]C(CCOS(N)(=O)=O)c1ccccc1` (stereo not given), for which the activation factor is 0.959 (inactive).

Consider `Cc1ccc(NC(=O)c2nc[nH]c2C(=O)N[C@@H](CCCCNC(=O)OC(C)(C)C)C(=O)OC(C)(C)C)cc1`, for which the activation factor was 1.3 (inactive).

In the case of `Cc1cc(C)cc(NC(=O)NC2CCN(CC(=O)Nc3cccc(Cl)c3C)CC2)c1`, the activation factor is 3.04 (active).

With `Cn1c(=O)c2sccc2n(Cc2ccc(Br)cc2)c1=O`, the activation factor is 0.619 (inactive).
